Assay results reported in PubChem BioAssay (Tox21).
Where “and” joins values, the source holds several entries; their conditions need not be identical. Identical values can stand only once. Results filed as inconclusive are left out. Entries that show only a call come without a potency. Where a structure was tested more than once in an assay, its records may differ in their call. Calls of active or inactive are those of the source. The call rests on the fitted dose curve; in most records, active means well fitted curve in the direction sought with a large enough effect in the repeat runs; inconclusive means weak or mixed curves; inactive means no such curve, though single readings can be large; an effect the other way counts as inactive or inconclusive.

Columns and labels:
[1] = A CellTox Green Cytotoxicity Assay to monitor cytotoxicity in HepG2 cells - 0 hour (AID 1224882); further: nearly all actives have a fitted effect of over 35% in size; further: potency means the concentration at half of the fitted maximal effect
How it was run: (§1)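 Real-time, homogeneous cytotoxicity readout: dead-cell DNA staining by CellTox Green in HepG2 monolayers, fluorescence measured at timed intervals up to 40 h of continuous compound exposure.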

[2] = A CellTox Green Cytotoxicity Assay to monitor cytotoxicity in HepG2 cells - 32 hour (AID 1224883); further: nearly all actives have a fitted effect of over 50% in size; further: potency means the concentration at half of the fitted maximal effect
How it was run: as §1

[3] = A CellTox Green Cytotoxicity Assay to monitor cytotoxicity in HEK293 cells - 8 hour (AID 1224884); further: nearly all actives have a fitted effect of over 35% in size; further: potency means the concentration at half of the fitted maximal effect
How it was run: (§2)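 Cytotoxicity was tracked continuously in HEK293 cells by a DNA-binding dye excluded from viable cells. Compounds were transferred in DMSO 5 h after seeding; fluorescence was recorded at intervals up to 40 h.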

[4] = qHTS RealTime-Glo MT Cell Viability Assay in HepG2 cells - 16 hour (AID 1224885); further: nearly all actives have a fitted effect of over 50% in size; further: potency means the concentration at half of the fitted maximal effect
How it was run: (§3)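 Real-time, nonlytic viability: 600 HepG2 cells/well mixed with NanoLuc enzyme plus prosubstrate; 5 h settle, compound (DMSO) added by pintool; luminescence monitored over 40 h at 37 C.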

[5] = qHTS RealTime-Glo MT Cell Viability Assay in HEK293 cells - 24 hour (AID 1224886); further: nearly all actives have a fitted effect of over 50% in size; further: potency means the concentration at half of the fitted maximal effect; on activity change, negative = cytotoxicity: top concentration of the series differs between compounds
How it was run: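 Cells + reagent dispensed (600 cells/well, HEK293) → 5 h at 37 C/5% CO2 → 23 nL compound in DMSO pinned → 40 h at 37 C → luminescence read at 0, 8, 16, 24, 32, 40 h.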

[6] = qHTS RealTime-Glo MT Cell Viability Assay in HEK293 cells - 8 hour (AID 1224887); further: nearly all actives have a fitted effect of over 50% in size; further: potency means the concentration at half of the fitted maximal effect; on activity change, negative = cytotoxicity: top concentration of the series differs between compounds
How it was run: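 Nonlytic bioluminescent viability monitoring. HEK293 at 600 cells/well with reagent; 5 h settle; compound transfer by pintool; plates held at 37 C and read at set time points.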

[7] = A CellTox Green Cytotoxicity Assay to monitor cytotoxicity in HEK293 cells - 16 hour (AID 1224888); further: nearly all actives have a fitted effect of over 35% in size; further: potency means the concentration at half of the fitted maximal effect
How it was run: as §2

[8] = qHTS RealTime-Glo MT Cell Viability Assay in HepG2 cells - 0 hour (AID 1224889); further: nearly all actives have a fitted effect of over 50% in size; further: potency means the concentration at half of the fitted maximal effect
How it was run: as §3

[9] = A CellTox Green Cytotoxicity Assay to monitor cytotoxicity in HepG2 cells - 8 hour (AID 1224890); further: nearly all actives have a fitted effect of over 45% in size; further: potency means the concentration at half of the fitted maximal effect
How it was run: as §1

[10] = qHTS assay to identify small molecule antagonists of the estrogen receptor alpha (ER-alpha) signaling pathway using the BG1 cell line in the presence of 0.1 nM 17-beta-estradiol - cell viability counter screen (AID 1259241); further: nearly all actives have a fitted effect of over 40% in size
How it was run: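 Measures cytotoxicity alongside the ER-alpha antagonist readout: VM7Luc4E2 cells, charcoal-stripped serum, 0.1 nM 17beta-estradiol final, 22 hr compound incubation at 37C, CellTiter-Fluor fluorescence.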

Compound | Potency [1] | Potency [2] | Potency [3] | Potency [4] | Potency [5] | Potency [6] | Potency [7] | Potency [8] | Potency [9] | Potency [10] | cytotoxicity increase [2] | activity change, negative = cytotoxicity [5]
Brc1nc2ccccc2s1 | inactive | inactive | inactive | inactive | inactive | inactive | inactive | inactive | inactive | inactive |  | 
O=Cc1ccccc1C=O | inactive | 21.9 µM (active) and inactive | inactive | inactive | inactive | inactive | inactive | inactive | inactive | inactive |  | 
COc1ccc(C(=O)c2ccccc2O)c(O)c1 | inactive | inactive | inactive | inactive | inactive | inactive | inactive | inactive | inactive | inactive |  | 
C[C@]12CC[C@@H]3c4ccc(O)cc4CC[C@H]3[C@@H]1CC[C@H]2O | inactive | 11.2 µM (active) and 34.7 µM (active) | inactive | inactive | 5.59 µM (active) and 13.8 µM (active) | inactive | inactive | inactive | inactive | inactive |  | 
OCCNCCO | inactive | inactive | inactive | inactive | inactive | inactive | inactive | inactive | inactive | inactive |  | 
CCCCCCCCCCC(CO)CCCCCCCC (stereo not given) | inactive | inactive | inactive | inactive | inactive | inactive | inactive | inactive | inactive | inactive |  | 
Nc1cc(Cl)c(N)c(Cl)c1 | inactive | inactive | inactive | inactive | inactive | inactive | inactive | inactive | inactive | inactive |  | 
Oc1c(Cl)ccc(Cl)c1Cl | inactive | inactive | inactive | inactive | inactive | inactive | inactive | inactive | inactive | inactive |  | 
C/C=C/C(=O)N(CC)c1ccccc1C | inactive | inactive | inactive | inactive | inactive | inactive | inactive | inactive | inactive | inactive |  | 
c1ccc2ncccc2c1 | inactive | inactive | inactive | inactive | inactive | inactive | inactive | inactive | inactive | inactive |  | 
CCCN1C=CN(C)C1 | inactive | inactive | inactive | inactive | inactive | inactive | inactive | inactive | inactive | inactive |  | 
CCCCCCC(C)O (stereo not given) | inactive | inactive | inactive | inactive | inactive | inactive | inactive | inactive | inactive | inactive |  | 
Cc1ccc(C)c(O)c1 | inactive | inactive | inactive | inactive | inactive | inactive | inactive | inactive | inactive | inactive |  | 
C[C@]12C=CC(=O)C=C1CC[C@H]1[C@@H]3C[C@@H](O)[C@](O)(C(=O)CO)[C@@]3(C)C[C@H](O)[C@@]12F | inactive | inactive | inactive | inactive | inactive | inactive | inactive | 21.9 µM (active) | inactive | inactive |  | 
CCCCCCOCCOCCO | inactive | inactive | inactive | inactive | inactive | inactive | inactive | inactive | inactive | inactive |  | 
O=C1OC2(c3ccccc31)c1cc(I)c(O)c(I)c1Oc1c2cc(I)c(O)c1I | 11.8 µM (active) [middle of 4 runs] | 13.3 µM (active) [middle of 4 runs] | 13.3 µM (active) [middle of 4 runs] | 39 µM (active) and 27.9 µM (active) | 49.1 µM (active) and inactive | 49.1 µM (active) and inactive | 13.3 µM (active) [middle of 4 runs] | 12.3 µM (active) [middle of 4 runs] | 11.8 µM (active) [middle of 4 runs] |  |  | 
CC1(C)OC(=O)NC1=O | inactive | inactive | inactive | inactive | inactive | inactive | inactive | inactive | inactive | inactive |  | 
C=CC(=O)OCCCC | inactive | inactive | inactive | inactive | inactive | inactive | inactive | inactive | inactive | inactive |  | 
Nc1cc([N+](=O)[O-])ccc1C(=O)O | inactive | inactive | inactive | inactive | inactive | inactive | inactive | inactive | inactive | inactive |  | 
CCOC(=O)C(C)Oc1ccc(Oc2cnc3cc(Cl)ccc3n2)cc1 (stereo not given) | inactive | inactive | inactive | inactive | 22.4 µM (active) and 36.4 µM (active) | 14.1 µM (active) and 16.3 µM (active) | inactive | inactive | inactive | inactive |  | 
CCCCCCCCCCCCO | inactive | inactive | inactive | inactive | inactive | inactive | inactive | inactive | inactive | inactive |  | 
O=C(O)c1ccc(O)cc1 | inactive | inactive | inactive | inactive | inactive | inactive | inactive | inactive | inactive | inactive |  | 
CCCOCCO | inactive | inactive | inactive | inactive | inactive | inactive | inactive | inactive | inactive | inactive |  | 

Compound | Potency [1] | Potency [2] | Potency [3] | Potency [4] | Potency [5] | Potency [6] | Potency [7] | Potency [8] | Potency [9] | Potency [10] | cytotoxicity increase [2] | activity change, negative = cytotoxicity [5]
CC(=O)[C@H]1CC[C@H]2[C@@H]3CC=C4C[C@@H](O)CC[C@]4(C)[C@H]3CC[C@]12C | inactive | inactive | inactive | inactive | inactive | inactive | inactive | inactive | inactive | inactive |  | 
c1ccc2c(c1)[nH]c1ccccc12 | inactive | inactive | inactive | inactive | inactive | inactive | inactive | inactive | inactive | inactive |  | 
Cc1ccc(C(C)(C)C)cc1 | inactive | inactive | inactive | inactive | inactive | inactive | inactive | inactive |  | inactive |  | 
CC(=O)Nc1ccc2c(c1)Cc1cc(NC(C)=O)ccc1-2 | inactive | inactive | inactive | inactive | inactive | inactive | inactive | inactive | inactive | inactive |  | 
NCCN | inactive | inactive | inactive | inactive | inactive | inactive | inactive | inactive | inactive | inactive |  | 
COCCOCCOCCO | inactive | inactive | inactive | inactive | inactive | inactive | inactive | inactive | inactive | inactive |  | 
CC(=O)O[C@]1(C(C)=O)CC[C@H]2[C@@H]3C=C(C)C4=CC(=O)CC[C@]4(C)[C@H]3CC[C@@]21C | inactive | inactive | inactive | inactive | 19.5 µM (active) | inactive | inactive | 347 nM (active) and 952 nM (active) | inactive | inactive |  | 
Cc1ccc2c(c1)C(=O)OC2=O | inactive | inactive | inactive | inactive | inactive | inactive | inactive | inactive | inactive | inactive |  | 
O=[Se](O)O | inactive | 24.6 µM (active) | inactive |  |  | inactive | inactive | inactive | inactive | inactive | 9.15% [at 15.8 µM] (inactive) | -26.2% [at 15.8 µM] (inactive)
NCCS(=O)(=O)O | inactive | inactive | inactive | inactive | inactive | inactive | inactive | inactive | inactive | inactive |  | 
CC1=CC(C)(C)Nc2ccccc21 | inactive | inactive | inactive | inactive | inactive | inactive | inactive | inactive | inactive | inactive |  | 
COc1ccc2nc(N)sc2c1 | inactive | inactive | inactive | inactive | inactive and 3.09 µM (active) | inactive | inactive | inactive | inactive | inactive |  | 
CNC[C@H](O)c1ccc(O)c(O)c1 | inactive | inactive | inactive | inactive | inactive | inactive | inactive | inactive |  | inactive |  | 
C1COCCN1 | inactive | inactive | inactive | inactive | inactive | inactive | inactive | inactive | inactive | inactive |  | 
O=C(O)c1cc(=O)[nH]c(=O)[nH]1 | inactive | inactive | inactive | inactive | inactive | inactive | inactive | inactive | inactive | inactive |  | 
C=C[C@H]1CN2CC[C@H]1C[C@H]2[C@H](O)c1ccnc2ccc(OC)cc12 | inactive | 54.9 µM (active) and inactive | inactive | inactive | inactive |  | inactive | inactive | inactive | inactive |  | 
ClC/C=C/CCl | inactive | inactive | inactive | inactive | inactive |  | inactive | inactive | inactive | inactive |  | 
Cc1cccc(Nc2ccccc2C(=O)O)c1C | inactive | inactive | inactive | inactive | inactive | inactive | inactive | inactive |  | inactive |  | 
Nc1ccc2c(c1)C(=O)c1ccccc1C2=O | inactive | inactive | inactive | inactive | inactive | inactive | inactive | inactive |  | inactive |  | 
IC(I)I | inactive | inactive | inactive | inactive | inactive |  | inactive | inactive | inactive | inactive |  | 
c1ccc2c(c1)ccc1ncccc12 | inactive | inactive | inactive | inactive | inactive |  | inactive | inactive | inactive | inactive |  | 
CN(C)C | inactive | inactive | inactive | inactive | inactive |  | inactive | inactive | inactive | inactive |  | 
